The full ranking holds about 35,000 sequences; the median of “fluorescence intensity (a.u.)” is about 10,000, and the highest 2% start at about 52,000. Only a selection was taken, and the highest values are over-represented in it overall.

This test concerns the target T1, OsWOX13 (Oryza sativa, UniProt Q5QMM3 1-267).
T1 sequence: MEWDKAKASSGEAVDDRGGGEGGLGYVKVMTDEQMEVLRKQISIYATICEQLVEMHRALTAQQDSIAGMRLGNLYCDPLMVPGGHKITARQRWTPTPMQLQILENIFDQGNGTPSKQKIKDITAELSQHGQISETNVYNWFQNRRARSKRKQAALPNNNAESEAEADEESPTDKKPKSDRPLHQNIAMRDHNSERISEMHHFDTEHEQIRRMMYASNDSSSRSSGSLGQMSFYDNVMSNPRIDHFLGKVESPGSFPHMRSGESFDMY
The experiment in a line: protein-binding microarray (RPBM); PBS, 2% BSA, 51.3 ng/ul salmon testes DNA, 50 uM zinc acetate, 200 nM TF, 25 C, 1 h; high values mean tight binding. Conditions: protein: recombinant; tags: N-terminal polyhistidine and DsRed monomer fusion (pET32a); label: CyDye5-dUTP incorporated in the synthesized complementary strand; 3' TTTTT single-stranded linker to array surface; dsDNA, one strand shown. The procedure, abridged: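 Ni–NTA purification followed expression in E. coli BL21-CodonPlus of transcription factors fused N-terminally to a polyhistidine tag and DsRed. At 200 nM in PBS with 2% BSA, salmon testes DNA and 50 µM zinc acetate, the protein was incubated for 1 h at 25 °C with a custom Agilent array that had been primer-extended with Cy5-dUTP and blocked with 2% BSA. After washing, the array was read on an Axon 4000B scanner. The binding signal is per-feature fluorescence intensity in arbitrary units.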
In the case of “CCAAATTTAATTTTACCTATTTTAAATGTGGCGATATATCCGGAGTCACCTAGTGCAG”, the binding signal is 17900 fluorescence intensity (a.u.).
Then “GAAATTGATTTATCCAGGGAAACTGTCGTGACAAATTTCGCGGAGTCACCTAGTGCAG”, with 49300 fluorescence intensity (a.u.); and “CCAAATTAAGCCATTAATTAATAAAACAATATCATTAGGACGGAGTCACCTAGTGCAG”, with 28900 fluorescence intensity (a.u.).
Then “TCGATCACAAATTAATATTGTTTGCATACATACTCATATGCGGAGTCACCTAGTGCAG”, with 6200 fluorescence intensity (a.u.); and “AAATAACTGGTGGATATTTGTACGCTGCCCCTGAGGAACTCGGAGTCACCTAGTGCAG”, with 3900 fluorescence intensity (a.u.); and “ATATATATATATATATATATATATATATATATAAACCCAACGGAGTCACCTAGTGCAG”, with 24000 fluorescence intensity (a.u.).
Then “AACCCTGATTTCCGTGCTCAACGTTTGACCGTCCGTCTTGCGGAGTCACCTAGTGCAG”, with 4670 fluorescence intensity (a.u.); and “AGTCACTTGATTTGCTTTATCATAGAGCTTGATGAGATCCCGGAGTCACCTAGTGCAG”, with 24900 fluorescence intensity (a.u.).
Take “CTGTACTGATTGTTCACGGGTCGTTTCCGCACTATGGAACCGGAGTCACCTAGTGCAG”: the binding signal was 27900 fluorescence intensity (a.u.).
Consider “ATAACTAATATAATCGAACCTGCCTCACTTAATATGTGGCCGGAGTCACCTAGTGCAG”, for which the binding signal was 4830 fluorescence intensity (a.u.).
As for “AGGGTGATTGACAGGTGGGTCCATCCCCTCACATGCCAGGCGGAGTCACCTAGTGCAG”, the figure is 64800 fluorescence intensity (a.u.); as for “CCCTAAATTTCCGCGAAATCAGCAACCGAACACAGATTAGCGGAGTCACCTAGTGCAG”, 7110 fluorescence intensity (a.u.).
Then “TTTTGATTGATAAGTATAACCATGTATAAGCGAAACAATGCGGAGTCACCTAGTGCAG”, with 64500 fluorescence intensity (a.u.).
Then “ATTCTCGATTTAACACTAATCATCATTATCCTAATAACCACGGAGTCACCTAGTGCAG”, with 6320 fluorescence intensity (a.u.).
With “CTCCCAAGTAAATGATTTGAAATACCCGATCTAATTATTACGGAGTCACCTAGTGCAG”, the binding signal was 3180 fluorescence intensity (a.u.).
As for “AGTACAAATGACGGATTAATTAGGCTTAATAAATTCGTCTCGGAGTCACCTAGTGCAG”, the figure is 19200 fluorescence intensity (a.u.).
As for “AAAATTCATGATTGATTTTGTAGTGGATCAACCTTGCCAACGGAGTCACCTAGTGCAG”, the figure is 52400 fluorescence intensity (a.u.).
As for “TTCGATTTAACTGTTCTATTACTGAGGTACTCTTCGATTTCGGAGTCACCTAGTGCAG”, the figure is 6940 fluorescence intensity (a.u.); as for “ACACAATCATTTATACAAAGCATATAATGGGCCTGTTCGGCGGAGTCACCTAGTGCAG”, 6100 fluorescence intensity (a.u.).
As to “TGATTAAATATAACTAAACTGTCAACGACATAATGCATTACGGAGTCACCTAGTGCAG”, the binding signal is 3470 fluorescence intensity (a.u.).
For “CACATACTATACTACATTAATTATATTCTGATGAAATCCGCGGAGTCACCTAGTGCAG”, the binding signal is 4130 fluorescence intensity (a.u.).
Then “GCGCTGATACTTGTAATCAATCAACTCATCAGCATGGTCTCGGAGTCACCTAGTGCAG”, with 26100 fluorescence intensity (a.u.); and “ATAACATTATCATTATAGACATTGATATATGAGATAATAGCGGAGTCACCTAGTGCAG”, with 6010 fluorescence intensity (a.u.).
Take “AAAATATATAATTATTATTTATTTTATTATGACATGATATCGGAGTCACCTAGTGCAG”: the binding signal was 17400 fluorescence intensity (a.u.).
Then “ATTATACTATGATTGTACTGTAATTACATCTGTCAAATTTCGGAGTCACCTAGTGCAG”, with 24500 fluorescence intensity (a.u.); and “TCGAAAATTGGTTTTGTTAATATACTAGGACTGATTTCAGCGGAGTCACCTAGTGCAG”, with 6190 fluorescence intensity (a.u.).
Then “TAATTGATGTAATTTAAATTATTCTTGGTCTTAGTGTATACGGAGTCACCTAGTGCAG”, with 54800 fluorescence intensity (a.u.).
Then “GTTCGTTCGTTCGTTGATTGATTGTGTTGAATTAATTGAGCGGAGTCACCTAGTGCAG”, with 27600 fluorescence intensity (a.u.); and “AATGAATTTAGATAGATATATATATCTAGATTCATTAGCACGGAGTCACCTAGTGCAG”, with 7940 fluorescence intensity (a.u.); and “TATGATTTATAAATTAATGGATTTAAAGTTTTAAGTTAATCGGAGTCACCTAGTGCAG”, with 43900 fluorescence intensity (a.u.).
On to “CCTTAATTACATTGTATATAGTGATGTATGATTTATTTTACGGAGTCACCTAGTGCAG”, for which the binding signal was 14700 fluorescence intensity (a.u.).
As for “TGCTTGCTTGCTTGGTTTGATTGGTGGAGGTGGGAGGAGTCGGAGTCACCTAGTGCAG”, the figure is 3920 fluorescence intensity (a.u.); as for “TCGTTCTTCATGGTTGGGGCTGATTAGGTTGATGAGATAGCGGAGTCACCTAGTGCAG”, 3850 fluorescence intensity (a.u.).
With “GATCTGATTGAGACATATCTGAAAATAATTTGCACGCAGACGGAGTCACCTAGTGCAG”, the binding signal was 30600 fluorescence intensity (a.u.).
As for “TTAACTGATTGATGCTCAAGTGGATTGATCGATTTTGTTGCGGAGTCACCTAGTGCAG”, the figure is 65500 fluorescence intensity (a.u.); as for “CAAAATTAACTTGCGCGCCACTCTGCCTCTCAACCCTTCACGGAGTCACCTAGTGCAG”, 8740 fluorescence intensity (a.u.); as for “AAAATTGACTAGAGTGCTCTCACAAAATAAACTAGAGAGACGGAGTCACCTAGTGCAG”, 7000 fluorescence intensity (a.u.).
Regarding “GAAATAATTGATTGAATCCTATTCTATCCTCTAAAATTCCCGGAGTCACCTAGTGCAG”, the binding signal was 30900 fluorescence intensity (a.u.).
Then “GAAATAATTAATCAATTAACGCTGATGTGTGAGCTGCGTACGGAGTCACCTAGTGCAG”, with 53800 fluorescence intensity (a.u.).
Consider “GAGATCACATTAACTAATTGATTAACTAATTACTTCATCCCGGAGTCACCTAGTGCAG”, for which the binding signal was 29600 fluorescence intensity (a.u.).
As for “GTATTAATTGGGGTGATTCATGACAACGATGAGATATTAACGGAGTCACCTAGTGCAG”, the figure is 32700 fluorescence intensity (a.u.); as for “ATAAATTAGCACCCACCTCTGCCTTCCTACCTTCCCCTCCCGGAGTCACCTAGTGCAG”, 24900 fluorescence intensity (a.u.).
Then “ATGATTGGAGTCAAATTGAACTTGTACTGATGTGGAGGAGCGGAGTCACCTAGTGCAG”, with 53400 fluorescence intensity (a.u.); and “CCAATAATAACACTGATCACTGATCAATCATGGCATCATGCGGAGTCACCTAGTGCAG”, with 16000 fluorescence intensity (a.u.).
For “CCAATGATTGATCGATTTCTCTCCATACGCCGTGTGCCAACGGAGTCACCTAGTGCAG”, the binding signal is 59700 fluorescence intensity (a.u.).
As for “TGATGATTTGATTTGATTTGATTCAATCTCCAAATCGATCCGGAGTCACCTAGTGCAG”, the figure is 65100 fluorescence intensity (a.u.).
As for “TGGTCAGATAGCTAGATTGATATCCCTCTCTCTCTCTCACCGGAGTCACCTAGTGCAG”, the binding signal was 13900 fluorescence intensity (a.u.).

Values taken from paper PMC7819943, “Rice protein-binding microarrays: a tool to detect cis-acting elements near promoter regions in rice”.
